Screen size: about 48,000 compounds; about 13,000 (27%) showed an effect of 50% or more. Some of the results follow.
tested on: Wolbachia pipientis; test: Anti-Wolbachia Cell-Based Screen; format: functional; design: scale not given: in the data most compounds retested in dose-response had high values; details: 5 µM

SMILES	Percent Effect [%]
Cc1nccn1-c1ccc(N2CCC(NC(C)CC(C)C)CC2)cc1 (centres undefined)	16.66
Cc1nc(C)n(CC2CCCN2Cc2cn3c(C)cccc3n2)n1 (centres undefined)	-8.673
CN(C)S(=O)(=O)N1C[C@@H]2CC[C@H](C1)N(Cc1ccc(F)c(F)c1)C2	-2.464
CC1CCN(CCNC(=O)C2CCN(C(=O)C3CC3)CC2)CC1	7.892
O=C(NC[C@H]1OC[C@@H](NC2COC2)[C@@H]1O)c1cccs1	4.392
Cc1ccc(CN2CC[C@@H](N3CCOCC3)[C@@H]2Cc2cccnc2)o1.O=C(O)C(F)(F)F.O=C(O)C(F)(F)F.O=C(O)C(F)(F)F	-6.789
CNC(=O)c1cc(NC(=O)NCC2CCS(=O)(=O)C2)ccc1OC (centres undefined)	-3.737
Cc1n[nH]c(C)c1Sc1ccccc1NC(=O)N1CCOCC(O)C1 (centres undefined)	-4.124
CCC1CN(CCC(=O)N(C)C)CCN1CCOC (centres undefined)	-4.079
CCC(CNC(=O)c1ccc(C(N)=O)cc1)Oc1cccc(F)c1 (centres undefined)	-8.287
O=C1C(NS(=O)(=O)c2cc(F)cc(F)c2)CCN1Cc1ccccc1 (centres undefined)	-1.299
O=C(Cc1cccnc1)N1CCC2(CCN(CC3CCCCC3)C2)CC1.O=C(O)C(F)(F)F.O=C(O)C(F)(F)F	8.236
Cn1cc(C2CCCN2C(=O)c2cnc(-c3ccco3)s2)cn1 (centres undefined)	97.73
c1cc(CN2CCCN(c3ccc4cc[nH]c4n3)CC2)ccn1	-27.97
Cc1noc(C)c1CNC(=O)N1Cc2ccccc2N(C)CC1C (centres undefined)	7.877
CC(C)OCCSc1nnnn1C1CCOCC1	-9.456
Cc1nc(-c2cccc(C(=O)O)c2)cc(C2CCN(C(C)C)C2)n1 (centres undefined)	-0.6305
Cc1noc(C)c1S(=O)(=O)N1C[C@@H](C(=O)O)[C@H](c2ccccn2)C1	-14.24
CC(C)c1nn(C)c(Cl)c1CNCc1cccnc1N(C)C.Cl	4.509
CC(C)c1nn(C)c(N2CCOCC2)c1CN[C@H](C)CO	-7.825
O=C1CN(C(=O)c2cc(-c3ccco3)nc3c(Cl)cccc23)CCN1	-11.35
CC(C)CCN1C2(CCN(C(=O)CN(C)C)C2)c2ccccc2S1(=O)=O.O=C(O)C(F)(F)F (centres undefined)	95.71
Cc1nn(C)c2nc(N(Cc3cnn(C)c3)C3CCCCC3)sc12	-14.1
Cc1nc(CN2CCn3cc(CNC(=O)C4CCC4)nc3C2)cs1.O=C(O)C(F)(F)F	-18.19
COc1ccc(CNC(=O)NCC2CCOC2)c(C(F)(F)F)c1 (centres undefined)	-17.58

SMILES	Percent Effect [%]
Cc1cc(N2CCC(N(C)Cc3cc(=O)c(O)co3)CC2)nc(C)n1	-0.2819
Cc1ccc(NC(=O)NC(C)c2nc[nH]n2)s1 (centres undefined)	10.15
Cn1cc(NC(=O)CCCc2cccs2)c(=O)n(C)c1=O	-5.332
CC(=O)N1CCC(c2nc3ccc(-c4ccnn4C)cn3n2)CC1.O=C(O)C(F)(F)F	79.91
c1ccc2sc(CN3CCCC3c3noc(C4CC4)n3)nc2c1 (centres undefined)	1.502
Cc1noc(C)c1CN(C)C(=O)C1(N)CCCCC1	-29.06
Cc1nn(C)c(C)c1C1CCCN1CC(=O)NCc1ccccn1 (centres undefined)	103.7
CC(C)c1noc(C(C)N2CCN(c3ccc(C#N)cn3)CC2)n1 (centres undefined)	186.4
CC(C)c1noc(CN2CCN(C(=O)c3cccnc3O)CC2)n1	109.3
CC(C(=O)N1CCc2sccc2C1)N1CCC(S(N)(=O)=O)CC1 (centres undefined)	4.951
Cc1cccc(OCC(=O)N(Cc2ccncc2)C2CC2)c1	-0.008091
O=C(NC1CC1)c1cc2c(s1)CCN2C(=O)C1CC1	91.55
CC1(C)CN(C(=O)Nc2ccc(Cn3cccn3)cc2)CCO1	-0.352
COCc1nn(Cc2ccc(Br)s2)c(=O)o1	93.51
CC(=O)NCC1CCCN(C(=O)Cc2c(C)noc2C)C1 (centres undefined)	118.6
Cc1nccc(NCc2cncc3c2CCN(S(C)(=O)=O)C3)n1.Cl	65.34
CCC[C@H]1CN(CCS(C)(=O)=O)C[C@@H]1NC(=O)Cn1cc(C)cn1	-15.47
Cn1cc(CN2CCCC(c3nccnc3-c3cccc(F)c3)C2)cn1 (centres undefined)	135.8
CC1CCCN(C(=O)CCNS(=O)(=O)c2cccnc2)C1 (centres undefined)	5.119
Cn1ccnc1Sc1ncc(C(=O)N2CCCCC2)cc1Cl	1.099
CN1CCOC(CNC(=O)CCc2cc(F)ccc2F)C1 (centres undefined)	5.661
CCCSCC(=O)N1CCCC(c2nccn2Cc2ccncc2)C1 (centres undefined)	15.91
CS(=O)(=O)N1CCCCCC1c1cc(-c2ccc(F)cc2)no1 (centres undefined)	132.6
O=c1c2ccccc2nc2n1CCN(Cc1cccs1)CC2	-4.199
Cc1cccc(-n2cc(C(=O)N3CCn4c(C)nnc4C3)nn2)c1	7.104

SMILES	Percent Effect [%]
CN1CCN(C(=O)C2(NC(N)=O)CCCCC2)Cc2ccccc21	-12.44
CN(C)c1cnn(CC(=O)N2Cc3ccccc3C2)c(=O)c1	8.607
COc1ccccc1OCC(=O)n1nc(C)c(C)c1C	-12.46
Cc1nnc(NCc2ccc(F)cc2)o1	4.213
Cn1cnnc1C1CCCN(C(=O)NCCOc2ccccc2)C1 (centres undefined)	6.909
Cc1csc(C(C#N)C(=O)Nc2ccccc2)n1 (centres undefined)	-10.65
CCC(C)NC(=O)c1ccc(CNC(=O)CC(C)(C)C)cc1 (centres undefined)	3.529
Cc1cnn(CCCNC2Cc3ccccc3C2)c1	8.956
O=C(CN1CC(n2cccn2)C1)NCCc1c[nH]c2ccccc12	-3.25
Cc1c(CN2C[C@H](O)[C@@H](N3CCOCC3)C2)[nH]c2ccc(F)cc12	90.42
CCOCCCNC(=O)CN(c1ccc(C)c(C)c1)S(C)(=O)=O	99.16
Cc1cc(C(=O)N(C)Cc2nc(-c3ccccn3)no2)c(C)o1	-5.968
Cn1cc(-c2nc(C3CCN(CC4CC4)CC3)cc3c2ncn3C)cn1	-12.1
COCCN1C(=O)CC(c2cccnc2)C12CCN(C(=O)C1CC1)CC2.O=C(O)C(F)(F)F (centres undefined)	106.6
Cc1ccc(CNC(c2ccccc2)c2nccn2C)cc1C (centres undefined)	-2.774
CCc1csc(C2CCCN(C(=O)c3ccc(OC)nn3)C2)n1 (centres undefined)	3.799
Cc1ccc(N2CC[C@H]3OCC[C@@]3(C(=O)N(C)C)C2)nn1	116.6
CN1CCN(Cc2ccccc2Oc2cncc(C(N)=O)n2)CC1	7.262
Cc1nnc(-c2cccc(N3CCC(NC(C)CC(C)C)CC3)c2)s1 (centres undefined)	13.1
O=C(Nc1ccc2ncsc2c1)N1CCCN([C@H]2COC[C@@H]2O)CC1	-6.319
COc1ccc([C@@H]2CN(C(=O)CCn3cccn3)C[C@H]2NC(C)=O)cc1	10.72
Cc1nc(CO[C@@H]2CN(Cc3cnn(C)c3)[C@@H]3COC[C@@H]32)cs1.O=C(O)C(F)(F)F	-7.827
Cc1ccc(F)c(S(=O)(=O)NCc2cccc(C(=O)N3CCCC3)c2)c1	126.7
Cc1ccc(C(CNC(=O)c2c(C)noc2C(C)C)N(C)C)cc1 (centres undefined)	95.03
O=C1N(c2ccc(Cl)cc2)Cc2n[nH]c(=O)n21	3.53

SMILES	Percent Effect [%]
Cc1cc(NC(=O)CCN2CCCCC2Cn2cccn2)no1 (centres undefined)	107.3
CCc1ccc(CN2CCC(=O)N(CC3CC3)C(C(C)C)C2)nc1 (centres undefined)	-6.583
COc1ccc(OCCNCCn2cccn2)cc1	-1.614
Cc1cc(C)n(CC(=O)N2CCC(NS(C)(=O)=O)CC2)n1	-12.4
CC(O)C(=O)N1CCN(c2ccccc2Cl)C(=O)C1 (centres undefined)	-6.675
Cc1ccnn1-c1ccc(C(=O)N2CCN(c3cnccn3)CC2)cc1	15.98
O=C(c1cnccn1)N1CCc2c(COCC3CC3)cncc2C1	-0.9982
COCc1cnc2n1CCN(C(=O)c1cc3cc(Cl)ccc3o1)C2C (centres undefined)	1.755
Cc1ccc(OCCCNC(=O)C(C)Sc2nncn2C)cc1 (centres undefined)	-12.11
CN(C)c1cnn(Cc2nc3ccccc3n2C)c(=O)c1	116.1
Cc1ccc(C(=O)NC2CCN(Cc3noc(CC(C)C)n3)CC2)s1	3.066
CC[C@@]1(O)CCN(C(=O)c2ccsc2)C[C@H]1O	-12.48
COc1cccc(-c2noc(C3CCN(Cc4ccccc4C)C3)n2)c1.Cl (centres undefined)	79.37
O=C(Nc1nc[nH]n1)c1cc(-c2ccc(F)cc2)n[nH]1	175.6
COCCNC(=O)CCNC(=O)c1ccc(N2CCC(C)=N2)cc1	-2.111
Cc1ncsc1CN1CC[C@H]2OCC[C@@]2(C(=O)NC2CC2)C1.O=C(O)C(F)(F)F	0.183
NC(=O)CN1CCC(NC(=O)Nc2nccs2)CC1	9.96
CSc1[nH]nc(NC(=O)c2ccccc2)c1C#N	100.8
Cc1cc2c(cc1Cl)C=CC1(CCN(C(=O)N3CCOCC3)CC1)O2	95
CCC1(CO)CCCN(Cc2nccn2Cc2ccccc2)C1 (centres undefined)	7.742
Cc1ccc(NC(=O)NC(C)c2nc[nH]n2)cc1Cl (centres undefined)	-5.292
COc1ccc(-c2noc(C3=NN(C)C(=O)CC3)n2)cc1OC	-3.216
O=C(c1ccoc1)N1CCC(Nc2cccnn2)CC1	90.61
CC(=O)N1CCC2(CC1)CC(C(C)C)=NO2	118.9

Source: ChEMBL document CHEMBL3988442, “University of Dundee, Small-Polar-MMV Screening Library” (2021)
